Reference: PubChem BioAssay AID1159580 (chemical genetic matrix, 2015)
Where “and” joins values, the source holds several entries; their conditions need not be identical. Equal values may be shown once. Hit rate of the full screen: of about 5,500 compounds, about 2,000 (36%) were called active. Not shown: some 18% with an inconclusive outcome. No stated cut-off is given here; in the data, active means normalized growth mostly below about 0.91 (no sharp cut-off); inconclusive means no clear call, values can overlap the other calls; inactive means mostly above about 0.92. Some of the results follow.

Experiment: chemical genetic growth profiling, strain panel (AID 1159580);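 further: tested at 20 µM; growth read once vehicle control cultures reached saturation at 30 °C; 1 = growth at the plate median or of vehicle wells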
Conditions: growth OD

Measured: normalized growth

O=C1NCC2(CCN(CCc3ccccc3)CC2)O1
inactive: S. cerevisiae deletion strains, locus YKL009W, strain mrt4, stronger effect = lower value 0.986 | S. cerevisiae deletion strains, locus YKL068W, stronger effect = lower value 0.995 | S. cerevisiae deletion strains, locus YKL085W, strain MDH1 (second series), stronger effect = lower value 0.995 | S. cerevisiae deletion strains, locus YKL085W, strain MDH1, stronger effect = lower value 0.995 | S. cerevisiae deletion strains, locus YKL160W, strain elf1, stronger effect = lower value 0.97 | S. cerevisiae deletion strains, locus YKL190W, strain CNB1, stronger effect = lower value 1 | S. cerevisiae deletion strains, locus YKR001C, strain vps1, stronger effect = lower value 0.999 | S. cerevisiae deletion strains, locus YKR026C, strain gcn3, stronger effect = lower value 0.939 | S. cerevisiae deletion strains, locus YKR091W, strain srl3, stronger effect = lower value 1.01 | S. cerevisiae deletion strains, locus YLL001W, strain dnm1, stronger effect = lower value 0.945 | S. cerevisiae deletion strains, locus YLL026W, stronger effect = lower value 1 | S. cerevisiae deletion strains, locus YLL041C, strain sdh2, stronger effect = lower value 0.999 | S. cerevisiae deletion strains, locus YLR027C, strain aat2, stronger effect = lower value 0.995 | S. cerevisiae deletion strains, locus YLR039C, strain RIC1, stronger effect = lower value 1 | S. cerevisiae deletion strains, locus YLR058C, strain SHM2, stronger effect = lower value 1.01 | S. cerevisiae deletion strains, locus YLR102C, strain apc9, stronger effect = lower value 0.999 | S. cerevisiae deletion strains, locus YLR113W, strain HOG1, stronger effect = lower value 0.964 | S. cerevisiae deletion strains, locus YLR221C, strain rsa3, stronger effect = lower value 1 | S. cerevisiae deletion strains, locus YLR258W, strain gsy2, stronger effect = lower value 1 | S. cerevisiae deletion strains, locus YLR262C, strain YPT6 (second series), stronger effect = lower value 0.981 | S. cerevisiae deletion strains, locus YLR262C, strain YPT6, stronger effect = lower value 0.968 | S. cerevisiae deletion strains, locus YLR268W, strain sec22, stronger effect = lower value 1.04 | S. cerevisiae deletion strains, locus YLR320W, strain mms22, stronger effect = lower value 1.02 | S. cerevisiae deletion strains, locus YLR330W, strain CHS5, stronger effect = lower value 1.01 | S. cerevisiae deletion strains, locus YLR342W, strain FKS1 (second series), stronger effect = lower value 1.01 | S. cerevisiae deletion strains, locus YLR342W, strain FKS1, stronger effect = lower value 0.994 | S. cerevisiae deletion strains, locus YLR357W, strain rsc2, stronger effect = lower value 0.981 | S. cerevisiae deletion strains, locus YLR370C, strain arc18, stronger effect = lower value 0.989 | S. cerevisiae deletion strains, locus YLR371W, strain rom2, stronger effect = lower value 1.01 | S. cerevisiae deletion strains, locus YLR384C, strain iki3, stronger effect = lower value 0.988 | S. cerevisiae deletion strains, locus YLR418C, strain cdc73, stronger effect = lower value 0.981 | S. cerevisiae deletion strains, locus YML016C, strain PPZ1, stronger effect = lower value 1 | S. cerevisiae deletion strains, locus YML032C, strain rad52, stronger effect = lower value 1.02 | S. cerevisiae deletion strains, locus YML120C, strain ndi1, stronger effect = lower value 0.984 | S. cerevisiae deletion strains, locus YML124C, strain tub3, stronger effect = lower value 0.996 | S. cerevisiae deletion strains, locus YMR058W, strain fet3, stronger effect = lower value 0.979 | S. cerevisiae deletion strains, locus YMR078C, strain ctf18, stronger effect = lower value 1 | S. cerevisiae deletion strains, locus YMR125W, strain sto1, stronger effect = lower value 0.97 | S. cerevisiae deletion strains, locus YMR129W, stronger effect = lower value 0.98 | S. cerevisiae deletion strains, locus YMR205C, strain PFK2, stronger effect = lower value 1.01 | S. cerevisiae deletion strains, locus YMR223W, strain ubp8, stronger effect = lower value 0.978 | S. cerevisiae deletion strains, locus YMR231W, strain pep5, stronger effect = lower value 0.994 | S. cerevisiae deletion strains, locus YMR263W, strain SAP30, stronger effect = lower value 1.02 and 1 | S. cerevisiae deletion strains, locus YMR307W, strain GAS1, stronger effect = lower value 0.884 | S. cerevisiae deletion strains, locus YNL067W, strain RPL9B, stronger effect = lower value 1.02 | S. cerevisiae deletion strains, locus YNL071W, strain lat1, stronger effect = lower value 1.01 | S. cerevisiae deletion strains, locus YNL128W, strain TEP1, stronger effect = lower value 1.02 | S. cerevisiae deletion strains, locus YNL153C, strain GIM3, stronger effect = lower value 1.02 and 1.04 | S. cerevisiae deletion strains, locus YNL175C, strain NOP13, stronger effect = lower value 1.01 | S. cerevisiae deletion strains, locus YNL183C, strain NPR1, stronger effect = lower value 0.904 | S. cerevisiae deletion strains, locus YNL197C, strain WHI3, stronger effect = lower value 0.992 | S. cerevisiae deletion strains, locus YNL209W, strain ssb2, stronger effect = lower value 0.998 | S. cerevisiae deletion strains, locus YNL224C, strain SQS1, stronger effect = lower value 0.995 | S. cerevisiae deletion strains, locus YNL233W, strain BNI4, stronger effect = lower value 1.02 | S. cerevisiae deletion strains, locus YNL248C, strain rpa49, stronger effect = lower value 1.01 | S. cerevisiae deletion strains, locus YNL250W, strain rad50, stronger effect = lower value 1 | S. cerevisiae deletion strains, locus YNL271C, strain bni1, stronger effect = lower value 1.01 | S. cerevisiae deletion strains, locus YNL298W, strain CLA4, stronger effect = lower value 0.989 | S. cerevisiae deletion strains, locus YNL307C, strain MCK1, stronger effect = lower value 1.01 | S. cerevisiae deletion strains, locus YNL322C, strain KRE1 (second series), stronger effect = lower value 0.999 | S. cerevisiae deletion strains, locus YNL322C, strain KRE1, stronger effect = lower value 1 and 1.01 | S. cerevisiae deletion strains, locus YNR049C, strain mso1, stronger effect = lower value 0.987 | S. cerevisiae deletion strains, locus YNR052C, strain pop2, stronger effect = lower value 1 | S. cerevisiae deletion strains, locus YOL006C, strain TOP1, stronger effect = lower value 1.07 | S. cerevisiae deletion strains, locus YOL012C, strain htz1 0.911 | S. cerevisiae deletion strains, locus YOL147C, strain pex11, stronger effect = lower value 0.996 | S. cerevisiae deletion strains, locus YOR001W, strain rrp6, stronger effect = lower value 0.985 | S. cerevisiae deletion strains, locus YOR061W, strain CKA2, stronger effect = lower value 1.01 | S. cerevisiae deletion strains, locus YOR069W, strain VPS5, stronger effect = lower value 0.99 | S. cerevisiae deletion strains, locus YOR070C, strain gyp1, stronger effect = lower value 1 | S. cerevisiae deletion strains, locus YOR080W, strain dia2, stronger effect = lower value 0.988 | S. cerevisiae deletion strains, locus YOR083W, strain WHI5 (second series), stronger effect = lower value 1 | S. cerevisiae deletion strains, locus YOR083W, strain WHI5, stronger effect = lower value 0.988 | S. cerevisiae deletion strains, locus YOR106W, strain vam3, stronger effect = lower value 0.979 | S. cerevisiae deletion strains, locus YOR136W, strain idh2, stronger effect = lower value 0.988 | S. cerevisiae deletion strains, locus YOR144C, strain elg1, stronger effect = lower value 1 | S. cerevisiae deletion strains, locus YOR184W, strain ser1, stronger effect = lower value 0.993 | S. cerevisiae deletion strains, locus YOR231W, strain MKK1, stronger effect = lower value 0.979 | S. cerevisiae deletion strains, locus YOR265W, strain rbl2, stronger effect = lower value 0.999 | S. cerevisiae deletion strains, locus YOR270C, strain vph1, stronger effect = lower value 0.975 | S. cerevisiae deletion strains, locus YOR290C, strain snf2, stronger effect = lower value 1 | S. cerevisiae deletion strains, locus YOR316C, strain cot1, stronger effect = lower value 0.999 | S. cerevisiae deletion strains, locus YPL051W, strain arl3, stronger effect = lower value 0.995 | S. cerevisiae deletion strains, locus YPL055C, strain LGE1, stronger effect = lower value 0.993 and 1 | S. cerevisiae deletion strains, locus YPL078C, strain atp4, stronger effect = lower value 0.991 | S. cerevisiae deletion strains, locus YPL106C, strain sse1, stronger effect = lower value 1 | S. cerevisiae deletion strains, locus YPL240C, strain hsp82, stronger effect = lower value 0.986 | S. cerevisiae deletion strains, locus YPL241C, strain CIN2, stronger effect = lower value 1.01 | S. cerevisiae deletion strains, locus YPL256C, strain CLN2, stronger effect = lower value 0.986 | S. cerevisiae deletion strains, locus YPR119W, strain clb2, stronger effect = lower value 1 | S. cerevisiae deletion strains, locus YPR141C, strain kar3, stronger effect = lower value 0.997 | S. cerevisiae deletion strains, locus YPR163C, strain tif3, stronger effect = lower value 1.01 | S. cerevisiae deletion strains, locus YPR167C, strain met16, stronger effect = lower value 1 | S. cerevisiae deletion strains, strain wtn01, stronger effect = lower value 0.997 | S. cerevisiae strains, strain wild type, stronger effect = lower value 1.01
